ClpP mod = qHTS Assay for Activators of ClpP. AID 651965, 2013. 340,000 tested, 1.9% active. ATP-dependent Clp protease proteolytic subunit (Bacillus subtilis (strain 168)), P80244. purified B. subtilis ClpP, FRET peptide cleavage, 20 min. Potency, µM (titrated, usually from 57.5 µM); active = well fitted falling curve with a large enough effect; inconclusive = small, poorly fitted or top-dose-only effect; inactive = no such curve, though single readings can be large or run the other way; note: the source files actives as falling curves though it sought activators and does not explain the sign; nearly all actives have a fitted effect of over 65% in size
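Purified B. subtilis ClpP, 10 microg/mL final in Tris/HCl pH8 with KCl, BSA, glycerol and Tween-20, cleaved an Abz/nitrotyrosine-quenched decapeptide. Fluorescence (ex 320, em 430) was read at 0 and 20 min at room temperature. Delta was normalized to 5.8 microM ADEP and DMSO/no-enzyme controls.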
uPA surface inh = qHTS for Inhibitors of Cell Surface uPA Generation. Potency, µM (doses to about 38.3 µM), hits mostly inhibitors. cell surface uPA generation assay, qHTS. 330,000 tested, 0.31% active; active = well fitted inhibition curve with a large enough effect; inconclusive = small, poorly fitted or top-dose-only effect; inactive = no such curve, though single readings can be large or run the other way; tested in mouse RAW 264.7 cells; note: nearly all actives have a fitted effect of over 55% in size
p53 reactivation = qHTS assay for re-activators of p53 using a Luc reporter | AID 504706, 2011 | H1299 p53-A138V BP100-luciferase reporter, luminescence, 24 h | 320,000 tested, 0.063% active | Potency, µM (series often up to 92.2 µM), most hits filed as activators; note: nearly all actives have a fitted effect of over 45% in size
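H1299 (p53-null), stable ts p53-A138V + BP100-Luc; 1000 cells/well, Opti-MEM/10% FBS; cpd 4 pt, 1:5; 24 h, 37 deg C, 5% CO2; detection reagent 10 min RT; luminescence.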
Giardia killer = Small Molecules that selectively kill Giardia lamblia: qHTS; activity change, % at 7.66 µM, hits read low; 340,000 tested, 0.15% active; Giardia lamblia trophozoite viability; in the data active = activity change below about -80%; inconclusive = between about -30% and that limit;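 note: parasites exposed to compound for two days anaerobically before the ATP read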
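Compounds were tested on trophozoites seeded at 100 cells/well and held 48 hrs at 37 deg C anaerobically. An ATP-based luminescent kit measured the remaining live cells.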
B2AR arrestin = qHTS assay of beta-arrestin-biased ligands of beta2-adrenergic receptor; AID 492947, 2010; beta-arrestin recruitment to beta2AR, cell-based reporter; Potency, µM (series often up to 46.1 µM), most hits filed as activators; Beta-2 adrenergic receptor (Homo sapiens), P07550; 330,000 tested, 0.02% active; note: nearly all actives have a fitted effect of over 65% in size
Mito fusion yeast = qHTS Assay for Small Molecule Inhibitors of Mitochondrial Division or Activators of Mitochondrial Fusion | 320,000 tested, 0.23% active | Potency, µM (titrated, usually from 46.1 µM), most hits filed as activators | S. cerevisiae fusion-defective mutant growth rescue, CellTiterGlo 48 h; note: nearly all actives have a fitted effect of over 45% in size
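Compounds are tested for their ability to restore growth of mitochondrial fusion-defective yeast strains at non-permissive 37C in YPEG medium over 48 hours. Viability is quantified by luciferase luminescence.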
Of the large screens only hits and unclear results are named; the others gave an inactive call. Sampled rows, rich in hits. Any-hit rate of the full collection: about 2.1%. Unless noted, calls come from the whole dose curve; as a rule, active = well fitted curve in the direction sought with a large enough effect; inconclusive = small, poorly fitted or top-dose-only effect, or another doubt; inactive = no such curve, though single readings can be large; an effect the other way counts as inactive or inconclusive.

O=C(/C=C/c1ccc([N+](=O)[O-])s1)N1CCN(c2ccccc2)CC1	uPA surface inh inconclusive, Giardia killer inconclusive
CC(OC(=O)c1cccnc1SCc1cc(=O)n2ccccc2n1)c1ccccn1 (centres undefined)	none (no result: uPA surface inh)
O=C(N/N=C/C(Cl)=C\c1ccccc1)c1cnccn1	p53 reactivation 13µM
Cc1ccc(N(Cc2cc3cc(C)ccc3[nH]c2=O)S(=O)(=O)c2ccccc2)cc1	ClpP mod 28.2µM
CCOc1ccc(N(Cc2cc3ccc(C)cc3[nH]c2=O)S(=O)(=O)c2ccccc2)cc1	ClpP mod 31.6µM, uPA surface inh inconclusive, Giardia killer inconclusive
CCO/C=C1\C(=O)N(c2ccccc2)C(=O)c2ccccc21	ClpP mod 32µM
Cc1cc(C)c2c(ccc3ccccc32)n1	ClpP mod inconclusive (no result: p53 reactivation, B2AR arrestin, Mito fusion yeast)
COCCN(Cc1ccccc1)C(=S)Nc1ccc(OC(F)F)cc1	none (no result: ClpP mod)
COCc1cc(C)nc(OCC(=O)N/N=C/c2ccccc2)c1C#N	none (no result: ClpP mod, Mito fusion yeast)
COc1ccc(CCNC(=O)c2ccc(Cn3c(SCc4ccccc4)nc4cccnc43)cc2)cc1	ClpP mod 32µM (no result: uPA surface inh, p53 reactivation, Giardia killer, B2AR arrestin, Mito fusion yeast)
CCOc1cccc2sc(=NC(=O)CCS(=O)(=O)c3ccc(F)cc3)n(C)c12	ClpP mod inconclusive, uPA surface inh inconclusive
Cc1cccc(NC(=O)c2sc3nc4n(c(=O)c3c2C)N=C(c2ccc(F)cc2)CS4)c1C	none (no result: uPA surface inh, p53 reactivation, Giardia killer, B2AR arrestin, Mito fusion yeast)
CCCCn1c(N)c(N(CCOC)C(=O)c2ccc(-c3ccc([N+](=O)[O-])cc3)o2)c(=O)[nH]c1=O	none
CCCc1nc(N2CCOCC2)c(C#N)c2c1CCCC2	ClpP mod 32µM
CCOC(=O)c1oc2c(O)c(O)ccc2c(=O)c1-c1nncn1-c1ccccc1	ClpP mod 22.4µM
Cc1nc(Nc2ccc(S(=O)(=O)N3CCCCC3C)cc2)c2nnn(Cc3ccccc3)c2n1 (centres undefined)	ClpP mod 32µM
COc1ccc(CNC(=O)c2cc3c(=O)oc4ccc(C)cc4c3s2)c(OC)c1	none (no result: uPA surface inh, p53 reactivation, Giardia killer, B2AR arrestin, Mito fusion yeast)
COc1ccc(C(=O)NCc2ccccn2)cc1	none
CCOc1ccc(CCNC(=O)CSc2cc(=O)n(CC)c3ccccc23)cc1OCC	ClpP mod 31.6µM
Cc1c(C(=O)NC2CCN(Cc3ccccc3)C2)oc2c(Cl)cccc12 (centres undefined)	Mito fusion yeast 3.55µM (no result: ClpP mod)
O=C(Nc1cc(S(=O)(=O)N2CCOCC2)ccc1N1CCOCC1)c1ccc([N+](=O)[O-])s1	uPA surface inh inconclusive, Giardia killer -89 (no result: Mito fusion yeast)
COc1ccc(C2CC(=O)Oc3c(C(CCN4CCOCC4)c4ccc5c(c4)OCO5)c(OC)cc(OC)c32)cc1 (centres undefined)	none (no result: ClpP mod, uPA surface inh, p53 reactivation, B2AR arrestin, Mito fusion yeast)
COc1cccc(CCNC(=O)c2ccc(Cn3c(SCc4ccccc4)nc4cccnc43)cc2)c1	ClpP mod 25µM (no result: uPA surface inh, p53 reactivation, Giardia killer, B2AR arrestin, Mito fusion yeast)
CCNc1cc2n(c(=O)n1)CCc1cc(OC)c(OC)cc1-2	ClpP mod 28.2µM
CC(C)(C)c1ccc(C(=O)NC2CCN(Cc3ccccc3)CC2)cc1	Mito fusion yeast 35.5µM
Cc1cccc(N2C(=O)CC(Sc3nc(-c4ccccc4)c4cc(Cl)ccc4n3)C2=O)c1 (centres undefined)	ClpP mod 28µM
CCOC(=O)c1cccc(NC(=O)c2cc3c(Cl)nc4ccc(C)cc4c3s2)c1	none (no result: uPA surface inh, p53 reactivation, Giardia killer, B2AR arrestin, Mito fusion yeast)
CCc1ccc(CNC(=O)C2CCN(C(=O)c3ccc(-n4c(C)cc5ccccc54)s3)CC2)cc1	none (no result: uPA surface inh, p53 reactivation, Giardia killer, B2AR arrestin, Mito fusion yeast)
CC1(C)O[C@@H]2C[C@H]3[C@@H]4CCC5=CC(=O)C=C[C@]5(C)[C@@]4(F)[C@@H](O)C[C@]3(C)[C@]2(C(=O)CO)O1	Mito fusion yeast 13µM
CCOC(=O)CSc1nc2sc3c(c2c(=O)n1C1CCCCC1)CCN(C)C3	ClpP mod 28µM
CCOc1ccc2cc(C#N)c(SCC(=O)N3CCOCC3)nc2c1	ClpP mod 25µM, p53 reactivation inconclusive
CN1CCN(c2ccc(S(=O)(=O)N3CCCCC3)cc2NC(=O)c2ccc3ccccc3c2)CC1	ClpP mod 20µM
CCOC(=O)C1CN(S(=O)(=O)c2ccccc2)CCN1S(=O)(=O)c1ccccc1 (centres undefined)	none (no result: uPA surface inh)
CC(=O)c1ccc(NC(=O)c2nn(C)c3c2COc2ccccc2-3)cc1	none (no result: uPA surface inh, p53 reactivation, Giardia killer, B2AR arrestin, Mito fusion yeast)
CCCCNC(=O)COC(=O)c1ccc(Cl)c(S(N)(=O)=O)c1	ClpP mod 14µM
Nc1nc(NCCCN2CCOCC2)nc(Nc2cccc(F)c2)c1[N+](=O)[O-]	none (no result: ClpP mod)
COc1cc(/C=C/C(=O)Nc2nnc(CC(C)C)s2)cc(OC)c1OC	ClpP mod 35µM
Cc1ccc(S(=O)(=O)N2CCC(CN3C(=O)c4cccc5cccc(c45)C3=O)CC2)cc1	ClpP mod 25µM
CC(C)c1ccc(-c2c(C#N)c(N)nc(SCC(=O)N3CCCCCC3)c2C#N)cc1	none
COc1ccc(-c2ccnc(SCC(=O)Nc3ccccn3)n2)cc1	ClpP mod 35.5µM
O=C1/C(=C/c2ccc([N+](=O)[O-])cc2)CCc2ccccc21	p53 reactivation 11µM (no result: ClpP mod, uPA surface inh, Giardia killer)
CCCOc1cccc(C(=O)N(Cc2sccc2C)C2CCS(=O)(=O)C2)c1 (centres undefined)	none (no result: uPA surface inh, p53 reactivation, Giardia killer, B2AR arrestin, Mito fusion yeast)
O=C1CCCN1CCCn1cnc2c([nH]c3ccc(F)cc32)c1=O	ClpP mod inconclusive
COc1ccc(N/C=C2\CCc3ccccc3C2=O)cc1	uPA surface inh 1.3µM
CCCCn1c(N)c(N(CC(C)C)C(=O)CCCc2nc3ccccc3s2)c(=O)[nH]c1=O	ClpP mod 7.1µM
O=C(CN1C(=O)c2ccccc2C1=O)N1CCCCC1	none
Cc1cccc(Nc2nc(NCCCN3CCOCC3)nc(N)c2[N+](=O)[O-])c1	ClpP mod 20µM
C/C(=N\Nc1nc2ccccc2[nH]1)c1cc2ccccc2o1	uPA surface inh inconclusive
Cc1ccc(Cn2cc(S(=O)(=O)c3cccc(Cl)c3)c(=O)c3cc(F)c(N4CCCCC4)cc32)cc1	none (no result: uPA surface inh, p53 reactivation, Giardia killer, B2AR arrestin, Mito fusion yeast)
COc1ccc(OC)c(NC(=O)CSc2ncc3c(n2)-c2ccccc2N(C)S3(=O)=O)c1	none (no result: uPA surface inh, p53 reactivation, Giardia killer, B2AR arrestin, Mito fusion yeast)
O=c1c2c(nc3c(-c4ccc(Cl)cc4)c[nH]n13)CCCC2	ClpP mod 14µM
COC(=O)c1ccccc1NC(=O)c1ccc2c(c1)CCN2S(=O)(=O)c1ccc(Cl)cc1	none (no result: uPA surface inh, p53 reactivation, Giardia killer, B2AR arrestin, Mito fusion yeast)
CCOC(=O)Nc1oc2ccccc2c(=O)c1C	ClpP mod 5µM
O=C(Cc1coc2cc3c(cc12)CCC3)NC1CCCCCCC1	none
